# PMC7862700, “An all-to-all approach to the identification of sequence-specific readers for epigenetic DNA modifications on cytosine”
# Assays:
# Assay in all cases: DAPPL (digital affinity profiling via proximity ligation, sequencing); 10 mM Tris-HCl pH 7.5, 50 mM NaCl, 1 mM DTT, 4% glycerol, room temperature, 30 min; GST-TFs on glutathione beads, 16-mer random dsDNA library, 0.1% formaldehyde crosslink after washing; high values mean tight binding
# FEV = target: T1, FEV (Homo sapiens, UniProt Q99581 1-238); details: protein: recombinant; tags: N-terminal GST; dsDNA, one strand shown
# T1 sequence: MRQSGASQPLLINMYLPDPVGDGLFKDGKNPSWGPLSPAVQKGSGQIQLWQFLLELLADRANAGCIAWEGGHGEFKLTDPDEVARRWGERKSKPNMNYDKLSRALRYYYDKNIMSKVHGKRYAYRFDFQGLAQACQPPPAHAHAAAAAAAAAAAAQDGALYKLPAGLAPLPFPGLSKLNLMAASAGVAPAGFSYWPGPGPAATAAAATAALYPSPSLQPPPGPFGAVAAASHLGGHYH
# Summary of the method: (§1)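 Binding signal is given per hexamer as its read frequency for a factor divided by its frequency in the tag-only sample. GST-fused human transcription factors were expressed in yeast, captured on glutathione beads, barcoded with DNA and pooled with that sample, then incubated with 200 nmole of a 16-mer random double-stranded DNA library in Tris/NaCl/DTT/glycerol buffer for 30 min at room temperature. The pools were then washed, crosslinked, proximity-ligated, amplified by PCR and sequenced on an Illumina NextSeq500.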
# ETV5 = ETV5 (Homo sapiens, UniProt P41161 1-510); details: protein: recombinant; tags: N-terminal GST; dsDNA, one strand shown
# Chain of ETV5 (P41161 whole entry): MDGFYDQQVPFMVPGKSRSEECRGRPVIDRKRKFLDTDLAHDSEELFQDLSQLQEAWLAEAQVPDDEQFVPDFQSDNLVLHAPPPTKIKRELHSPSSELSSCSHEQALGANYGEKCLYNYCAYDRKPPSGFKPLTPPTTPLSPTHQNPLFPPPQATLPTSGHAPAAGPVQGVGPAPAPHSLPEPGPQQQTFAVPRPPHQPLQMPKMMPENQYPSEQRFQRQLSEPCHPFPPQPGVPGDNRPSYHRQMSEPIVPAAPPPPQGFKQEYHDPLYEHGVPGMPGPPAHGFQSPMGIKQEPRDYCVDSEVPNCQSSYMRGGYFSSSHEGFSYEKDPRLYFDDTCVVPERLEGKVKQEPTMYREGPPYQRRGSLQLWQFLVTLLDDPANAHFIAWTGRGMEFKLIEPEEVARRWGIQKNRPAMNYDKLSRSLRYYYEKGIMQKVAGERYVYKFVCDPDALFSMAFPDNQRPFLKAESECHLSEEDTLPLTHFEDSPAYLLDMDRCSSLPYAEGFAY
# Summary of the method: as §1
# HSF1 = HSF1 (Homo sapiens, UniProt Q00613 1-529); details: protein: recombinant; tags: N-terminal GST; chain copies: 3; dsDNA, one strand shown
# Chain of HSF1 (Q00613 whole entry): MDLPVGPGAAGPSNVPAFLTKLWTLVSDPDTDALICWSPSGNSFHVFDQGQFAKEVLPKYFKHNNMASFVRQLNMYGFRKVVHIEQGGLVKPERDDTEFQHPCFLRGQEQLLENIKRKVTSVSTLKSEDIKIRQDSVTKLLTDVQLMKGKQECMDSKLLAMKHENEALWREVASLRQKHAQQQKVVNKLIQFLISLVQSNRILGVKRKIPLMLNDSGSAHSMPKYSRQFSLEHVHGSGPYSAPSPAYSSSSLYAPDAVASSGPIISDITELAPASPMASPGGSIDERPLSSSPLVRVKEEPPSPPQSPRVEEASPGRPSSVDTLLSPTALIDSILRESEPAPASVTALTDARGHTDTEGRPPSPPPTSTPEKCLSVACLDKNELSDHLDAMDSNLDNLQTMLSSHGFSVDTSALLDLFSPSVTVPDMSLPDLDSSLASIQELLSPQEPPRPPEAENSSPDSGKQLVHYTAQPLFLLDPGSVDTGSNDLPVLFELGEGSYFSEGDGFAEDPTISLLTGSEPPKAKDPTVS
# Summary of the method: as §1
# SPIC = target: T2, SPIC (Homo sapiens, UniProt Q8N5J4 1-248); details: protein: recombinant; tags: N-terminal GST; dsDNA, one strand shown
# T2 sequence: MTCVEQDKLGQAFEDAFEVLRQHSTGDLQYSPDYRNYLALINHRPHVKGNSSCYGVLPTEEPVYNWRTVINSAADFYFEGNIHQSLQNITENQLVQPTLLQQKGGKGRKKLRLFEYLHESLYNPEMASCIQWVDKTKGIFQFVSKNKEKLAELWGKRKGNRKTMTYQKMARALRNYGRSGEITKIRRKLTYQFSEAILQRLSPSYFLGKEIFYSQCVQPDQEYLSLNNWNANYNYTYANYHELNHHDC
# Summary of the method: as §1
# ELF4 = ELF4 (Homo sapiens, UniProt Q99607 1-663); details: protein: recombinant; tags: N-terminal GST; dsDNA, one strand shown
# Chain of ELF4 (Q99607 whole entry): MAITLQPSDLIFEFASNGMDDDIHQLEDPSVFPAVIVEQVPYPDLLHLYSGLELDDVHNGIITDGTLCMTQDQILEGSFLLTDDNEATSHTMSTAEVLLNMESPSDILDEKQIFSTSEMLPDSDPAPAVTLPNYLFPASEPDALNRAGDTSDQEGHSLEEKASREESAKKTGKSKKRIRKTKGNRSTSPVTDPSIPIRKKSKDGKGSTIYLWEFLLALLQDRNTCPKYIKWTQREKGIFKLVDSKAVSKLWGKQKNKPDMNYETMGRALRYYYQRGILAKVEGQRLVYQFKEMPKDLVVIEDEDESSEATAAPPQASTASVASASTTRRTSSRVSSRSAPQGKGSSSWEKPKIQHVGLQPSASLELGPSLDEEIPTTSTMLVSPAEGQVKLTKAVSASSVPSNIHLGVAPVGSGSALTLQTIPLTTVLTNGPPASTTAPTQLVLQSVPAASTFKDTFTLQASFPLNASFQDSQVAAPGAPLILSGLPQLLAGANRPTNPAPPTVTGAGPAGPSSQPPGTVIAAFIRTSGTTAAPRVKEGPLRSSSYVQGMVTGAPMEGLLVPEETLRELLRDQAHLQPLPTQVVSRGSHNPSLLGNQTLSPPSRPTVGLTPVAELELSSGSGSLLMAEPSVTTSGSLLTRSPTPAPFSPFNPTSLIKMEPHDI
# Summary of the method: as §1
# ELK4 = target: T3, ELK4 (Homo sapiens, UniProt P28324-2 1-405); details: protein: recombinant; tags: N-terminal GST; dsDNA, one strand shown
# T3 sequence: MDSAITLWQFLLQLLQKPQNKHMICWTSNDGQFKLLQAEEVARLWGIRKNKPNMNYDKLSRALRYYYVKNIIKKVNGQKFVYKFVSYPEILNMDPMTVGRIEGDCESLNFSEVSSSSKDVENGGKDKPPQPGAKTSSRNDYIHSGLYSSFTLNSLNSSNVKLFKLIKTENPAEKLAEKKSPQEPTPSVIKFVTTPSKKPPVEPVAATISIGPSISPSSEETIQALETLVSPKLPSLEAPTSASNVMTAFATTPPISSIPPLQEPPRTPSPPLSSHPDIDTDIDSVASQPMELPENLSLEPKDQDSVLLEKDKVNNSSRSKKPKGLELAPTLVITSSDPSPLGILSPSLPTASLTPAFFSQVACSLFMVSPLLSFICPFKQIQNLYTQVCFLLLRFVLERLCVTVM
# Summary of the method: as §1
# ETV2 = target: T4, ETV2 (Homo sapiens, UniProt O00321 1-342); details: protein: recombinant; tags: N-terminal GST; dsDNA, one strand shown
# T4 sequence: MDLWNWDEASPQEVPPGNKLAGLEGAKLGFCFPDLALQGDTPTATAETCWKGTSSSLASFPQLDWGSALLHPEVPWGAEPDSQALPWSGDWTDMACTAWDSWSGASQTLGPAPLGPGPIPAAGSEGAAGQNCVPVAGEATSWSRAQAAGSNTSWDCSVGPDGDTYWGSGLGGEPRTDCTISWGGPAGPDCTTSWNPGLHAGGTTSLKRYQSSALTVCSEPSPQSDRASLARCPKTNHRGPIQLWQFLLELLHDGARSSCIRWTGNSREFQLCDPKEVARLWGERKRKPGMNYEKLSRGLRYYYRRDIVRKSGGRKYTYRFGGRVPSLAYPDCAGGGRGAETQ
# Summary of the method: as §1
# ELF3 = target: T5, ELF3 (Homo sapiens, UniProt P78545 1-371); details: protein: recombinant; tags: N-terminal GST; dsDNA, one strand shown
# T5 sequence: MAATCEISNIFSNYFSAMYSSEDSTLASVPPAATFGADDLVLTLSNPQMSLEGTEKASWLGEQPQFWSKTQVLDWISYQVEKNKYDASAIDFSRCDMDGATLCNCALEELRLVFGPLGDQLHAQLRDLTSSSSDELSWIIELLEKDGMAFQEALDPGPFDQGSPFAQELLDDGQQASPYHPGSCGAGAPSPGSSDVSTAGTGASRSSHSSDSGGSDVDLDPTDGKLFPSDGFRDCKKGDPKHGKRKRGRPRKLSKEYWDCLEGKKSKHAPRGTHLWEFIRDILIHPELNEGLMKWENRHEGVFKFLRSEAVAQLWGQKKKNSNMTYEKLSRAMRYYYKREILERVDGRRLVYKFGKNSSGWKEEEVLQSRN
# Summary of the method: as §1
# CRX = CRX (Homo sapiens, UniProt O43186 1-299); details: protein: recombinant; tags: N-terminal GST; dsDNA, one strand shown
# Chain of CRX (O43186 whole entry): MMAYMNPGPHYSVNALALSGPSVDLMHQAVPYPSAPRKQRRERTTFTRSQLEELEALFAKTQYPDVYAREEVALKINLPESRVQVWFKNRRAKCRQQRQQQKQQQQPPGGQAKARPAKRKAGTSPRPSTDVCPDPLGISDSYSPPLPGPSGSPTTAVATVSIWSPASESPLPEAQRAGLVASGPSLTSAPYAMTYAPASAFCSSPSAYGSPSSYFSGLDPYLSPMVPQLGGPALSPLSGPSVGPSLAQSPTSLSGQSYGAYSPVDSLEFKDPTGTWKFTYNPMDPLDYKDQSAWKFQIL
# Summary of the method: as §1
# ETV1 = ETV1 (Homo sapiens, UniProt P50549 1-477); details: protein: recombinant; tags: N-terminal GST; dsDNA, one strand shown
# Chain of ETV1 (P50549 whole entry): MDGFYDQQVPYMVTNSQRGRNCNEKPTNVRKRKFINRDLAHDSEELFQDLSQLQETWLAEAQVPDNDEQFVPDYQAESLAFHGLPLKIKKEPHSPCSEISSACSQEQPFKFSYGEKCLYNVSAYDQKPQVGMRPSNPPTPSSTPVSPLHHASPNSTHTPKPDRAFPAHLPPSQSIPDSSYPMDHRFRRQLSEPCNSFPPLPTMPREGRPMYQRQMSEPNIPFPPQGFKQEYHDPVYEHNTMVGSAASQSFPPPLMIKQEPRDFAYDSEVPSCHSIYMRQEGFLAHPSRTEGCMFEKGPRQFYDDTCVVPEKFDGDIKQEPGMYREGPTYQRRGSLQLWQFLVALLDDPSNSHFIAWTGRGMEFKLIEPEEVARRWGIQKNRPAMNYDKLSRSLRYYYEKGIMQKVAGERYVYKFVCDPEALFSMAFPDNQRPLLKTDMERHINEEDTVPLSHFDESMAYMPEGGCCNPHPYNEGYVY
# Summary of the method: as §1
# ERF = target: T6, ERF (Homo sapiens, UniProt P50548 1-548); details: protein: recombinant; tags: N-terminal GST; dsDNA, one strand shown
# T6 sequence: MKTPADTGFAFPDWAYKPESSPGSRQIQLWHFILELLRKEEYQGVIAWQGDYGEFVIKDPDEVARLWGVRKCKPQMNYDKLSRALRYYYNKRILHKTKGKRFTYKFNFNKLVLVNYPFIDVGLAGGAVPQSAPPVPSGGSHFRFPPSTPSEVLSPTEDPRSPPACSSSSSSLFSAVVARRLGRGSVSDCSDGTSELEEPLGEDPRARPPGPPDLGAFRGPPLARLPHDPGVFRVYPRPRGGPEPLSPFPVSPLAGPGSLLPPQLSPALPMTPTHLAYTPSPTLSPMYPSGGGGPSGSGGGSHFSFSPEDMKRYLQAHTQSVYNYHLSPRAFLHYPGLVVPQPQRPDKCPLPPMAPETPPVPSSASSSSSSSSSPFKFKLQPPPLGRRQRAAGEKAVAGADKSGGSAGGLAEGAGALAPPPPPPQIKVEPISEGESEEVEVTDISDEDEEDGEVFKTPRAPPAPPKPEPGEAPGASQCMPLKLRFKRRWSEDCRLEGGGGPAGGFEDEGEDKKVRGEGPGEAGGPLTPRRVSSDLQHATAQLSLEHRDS
# Summary of the method: as §1
# ETV3L = target: T7, ETV3L (Homo sapiens, UniProt Q6ZN32 1-361); details: protein: recombinant; tags: N-terminal GST; dsDNA, one strand shown
# T7 sequence: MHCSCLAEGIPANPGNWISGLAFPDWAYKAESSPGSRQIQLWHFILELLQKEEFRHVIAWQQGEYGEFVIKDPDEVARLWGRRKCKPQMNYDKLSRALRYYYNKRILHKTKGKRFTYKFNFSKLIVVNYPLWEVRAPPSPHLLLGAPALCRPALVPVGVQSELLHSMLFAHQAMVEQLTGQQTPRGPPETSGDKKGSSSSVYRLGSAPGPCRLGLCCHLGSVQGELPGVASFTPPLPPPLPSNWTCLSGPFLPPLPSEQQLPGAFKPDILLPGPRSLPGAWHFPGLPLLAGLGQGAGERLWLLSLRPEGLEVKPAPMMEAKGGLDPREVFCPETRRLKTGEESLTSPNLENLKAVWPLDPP
# Summary of the method: as §1
# ETS2 = target: T8, ETS2 (Homo sapiens, UniProt P15036 1-469); details: protein: recombinant; tags: N-terminal GST; dsDNA, one strand shown
# T8 sequence: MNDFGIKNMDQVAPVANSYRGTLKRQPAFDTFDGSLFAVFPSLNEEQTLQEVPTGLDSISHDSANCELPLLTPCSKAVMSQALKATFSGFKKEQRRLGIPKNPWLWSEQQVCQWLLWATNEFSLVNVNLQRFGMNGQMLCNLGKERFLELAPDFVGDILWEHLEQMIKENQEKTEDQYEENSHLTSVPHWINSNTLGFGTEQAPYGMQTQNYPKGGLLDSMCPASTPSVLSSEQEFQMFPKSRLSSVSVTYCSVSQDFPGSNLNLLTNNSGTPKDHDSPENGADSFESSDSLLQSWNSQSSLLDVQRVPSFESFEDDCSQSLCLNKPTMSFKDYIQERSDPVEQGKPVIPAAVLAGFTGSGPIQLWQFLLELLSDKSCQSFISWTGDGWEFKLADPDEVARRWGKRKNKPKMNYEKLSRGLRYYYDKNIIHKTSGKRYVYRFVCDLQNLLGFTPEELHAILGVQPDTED
# Summary of the method: as §1
# SPDEF = target: T9, SPDEF (Homo sapiens, UniProt O95238 1-335); details: protein: recombinant; tags: N-terminal GST; dsDNA, one strand shown
# T9 sequence: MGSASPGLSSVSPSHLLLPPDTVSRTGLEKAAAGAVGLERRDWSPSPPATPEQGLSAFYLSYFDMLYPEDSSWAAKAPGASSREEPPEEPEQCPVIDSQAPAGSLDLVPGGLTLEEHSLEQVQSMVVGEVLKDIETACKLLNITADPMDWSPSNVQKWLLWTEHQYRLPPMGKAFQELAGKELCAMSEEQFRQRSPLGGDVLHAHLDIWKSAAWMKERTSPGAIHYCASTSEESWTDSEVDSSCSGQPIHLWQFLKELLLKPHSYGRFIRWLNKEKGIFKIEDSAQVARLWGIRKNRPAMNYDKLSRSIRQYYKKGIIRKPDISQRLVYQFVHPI
# Summary of the method: as §1
# ETV7 = target: T10, ETV7 (Homo sapiens, UniProt Q9Y603 1-341); details: protein: recombinant; tags: N-terminal GST; dsDNA, one strand shown
# T10 sequence: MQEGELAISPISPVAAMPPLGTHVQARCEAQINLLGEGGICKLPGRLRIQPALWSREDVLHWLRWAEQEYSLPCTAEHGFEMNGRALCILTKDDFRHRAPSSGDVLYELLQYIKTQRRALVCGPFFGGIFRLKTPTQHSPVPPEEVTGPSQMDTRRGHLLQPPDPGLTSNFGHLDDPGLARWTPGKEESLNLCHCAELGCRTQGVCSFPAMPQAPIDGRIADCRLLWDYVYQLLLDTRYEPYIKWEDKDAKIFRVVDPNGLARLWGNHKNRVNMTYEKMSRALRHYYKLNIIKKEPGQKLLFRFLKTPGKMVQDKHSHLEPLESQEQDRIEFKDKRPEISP
# Summary of the method: as §1
# ELF5 = target: T11, ELF5 (Homo sapiens, UniProt Q9UKW6-2 1-255); details: protein: recombinant; tags: N-terminal GST; dsDNA, one strand shown
# T11 sequence: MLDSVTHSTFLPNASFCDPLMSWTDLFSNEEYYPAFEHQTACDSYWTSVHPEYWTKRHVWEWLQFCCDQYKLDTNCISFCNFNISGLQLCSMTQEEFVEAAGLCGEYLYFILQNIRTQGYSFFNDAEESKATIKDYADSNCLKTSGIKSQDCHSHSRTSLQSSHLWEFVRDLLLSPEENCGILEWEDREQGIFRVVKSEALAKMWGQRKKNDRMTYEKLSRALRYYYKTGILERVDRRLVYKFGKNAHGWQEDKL
# Summary of the method: as §1
# ETV3 = target: T12, ETV3 (Homo sapiens, UniProt P41162-2 1-143); details: protein: recombinant; tags: N-terminal GST; dsDNA, one strand shown
# T12 sequence: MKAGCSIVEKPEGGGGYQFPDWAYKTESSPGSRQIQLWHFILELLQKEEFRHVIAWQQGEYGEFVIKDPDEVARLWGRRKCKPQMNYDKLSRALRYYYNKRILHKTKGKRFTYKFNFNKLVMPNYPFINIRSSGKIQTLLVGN
# Summary of the method: as §1
# ETV6 = ETV6 (Homo sapiens, UniProt P41212 1-452); details: protein: recombinant; tags: N-terminal GST; dsDNA, one strand shown
# Chain of ETV6 (P41212 whole entry): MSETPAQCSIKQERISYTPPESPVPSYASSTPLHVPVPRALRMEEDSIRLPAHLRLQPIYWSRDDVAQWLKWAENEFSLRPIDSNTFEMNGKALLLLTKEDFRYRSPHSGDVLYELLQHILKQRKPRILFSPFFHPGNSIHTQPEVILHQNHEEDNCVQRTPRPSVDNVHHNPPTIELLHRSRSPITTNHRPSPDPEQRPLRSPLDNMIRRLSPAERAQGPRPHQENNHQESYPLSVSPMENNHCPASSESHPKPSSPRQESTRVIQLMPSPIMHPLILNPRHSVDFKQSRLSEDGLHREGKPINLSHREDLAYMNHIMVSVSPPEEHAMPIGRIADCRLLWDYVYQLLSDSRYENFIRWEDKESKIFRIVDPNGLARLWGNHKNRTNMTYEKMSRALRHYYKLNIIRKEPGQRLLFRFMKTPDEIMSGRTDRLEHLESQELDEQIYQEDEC
# Summary of the method: as §1
sequence,measurement,setting,value
TACAGA,binding signal,FEV,"1.13 fold enrichment (6-mer frequency, TF over GST control)"
same,binding signal,ETV5,"1.12 fold enrichment (6-mer frequency, TF over GST control)"
same,binding signal,HSF1,"1.28 fold enrichment (6-mer frequency, TF over GST control)"
same,binding signal,SPIC,"1.25 fold enrichment (6-mer frequency, TF over GST control)"
same,binding signal,ELF4,"1.13 fold enrichment (6-mer frequency, TF over GST control)"
same,binding signal,ELK4,"1.1 fold enrichment (6-mer frequency, TF over GST control)"
same,binding signal,ETV2,"1.25 fold enrichment (6-mer frequency, TF over GST control)"
same,binding signal,ELF3,"1.11 fold enrichment (6-mer frequency, TF over GST control)"
same,binding signal,CRX,"1.25 fold enrichment (6-mer frequency, TF over GST control)"
same,binding signal,ETV1,"1.16 fold enrichment (6-mer frequency, TF over GST control)"
same,binding signal,ERF,"1.13 fold enrichment (6-mer frequency, TF over GST control)"
same,binding signal,ETV3L,"1.04 fold enrichment (6-mer frequency, TF over GST control)"
same,binding signal,ETS2,"1.14 fold enrichment (6-mer frequency, TF over GST control)"
same,binding signal,SPDEF,"1.16 fold enrichment (6-mer frequency, TF over GST control)"
same,binding signal,ETV7,"1.18 fold enrichment (6-mer frequency, TF over GST control)"
same,binding signal,ELF5,"1.11 fold enrichment (6-mer frequency, TF over GST control)"
same,binding signal,ETV3,"1.1 fold enrichment (6-mer frequency, TF over GST control)"
same,binding signal,ETV6,"1.1 fold enrichment (6-mer frequency, TF over GST control)"
